# Where a name gives a salt, the structure may show the parent alone. ± gives the standard deviation of the averaged measurements.
# Tested on: E. coli TESEC Alr+ wild-type control
# Test: growth (OD600 after 10 h); higher = more growth (less inhibition)
# Settings: compound 0.1 mM; raw OD600 reference: median of DMSO wells 0.241, cell-free background 0.041
# Procedure: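 TESEC Mtb Alr E. coli, or the Alr+ wild-type control, in 384-well plates with Prestwick library compounds at 0.1 mM and 1% DMSO, across arabinose induction levels of 1E3 to 1E7 nM. Growth is read as OD600 after 10 h at 37 °C in triplicate biological replicates.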
row,SMILES,growth
1,CC(N)C(O)c1ccccc1 (centres undefined) [Phenylpropanolamine hydrochloride],0.26 ± 0.0031
2,CC[C@@]1([C@@H]2O[C@@H]([C@H]3O[C@@](O)(CO)[C@H](C)C[C@@H]3C)C[C@@H]2C)CC[C@H]([C@]2(C)CC[C@]3(C[C@H](O)[C@@H](C)[C@@H]([C@@H](C)[C@@H](OC)[C@H](C)C(=O)O)O3)O2)O1 [Monensin sodium salt],0.218 ± 0.0078
3,CC(C)[N+](C)(CCC(C(N)=O)(c1ccccc1)c1ccccc1)C(C)C [Isopropamide iodide],0.211 ± 0.003
4,CN1C[C@H](C(=O)N[C@]2(C)O[C@@]3(O)[C@@H]4CCCN4C(=O)[C@H](Cc4ccccc4)N3C2=O)C[C@@H]2c3cccc4[nH]cc(c34)C[C@H]21 [Dihydroergotamine tartrate],0.0782 ± 0.0015
5,CN1[C@@H]2C[C@@H](OC(=O)[C@H](CO)c3ccccc3)C[C@H]1[C@@H]1O[C@@H]12 [Scopolamine hydrochloride],0.252 ± 0.0082
6,CN1[C@@H]2CC[C@H]1C[C@@H](OC(=O)[C@H](CO)c1ccccc1)C2 [Hyoscyamine (L)],0.243 ± 0.0078
7,CN(C)C(=O)Oc1ccc[n+](C)c1 [Pyridostigmine iodide],0.248 ± 0.011
8,CC[N+]1(C)CCCC(OC(=O)C(O)(c2ccccc2)c2ccccc2)C1 (centres undefined) [Pipenzolate bromide],0.217 ± 0.0052
9,CC(Cc1ccccc1)NCCC(c1ccccc1)c1ccccc1 (centres undefined) [Prenylamine lactate],0.04013 ± 0.00032
10,C#C[C@]1(O)CC[C@H]2[C@@H]3CCC4=CC(=O)CC[C@]4(C)[C@H]3CC[C@@]21C [Ethisterone],0.237 ± 0.0043
11,CCNCC(O)c1cccc(O)c1 (centres undefined) [Etilefrine hydrochloride],0.247 ± 0.0026
12,COc1cccc(C2(O)CCCCC2CN(C)C)c1 (centres undefined) [Tramadol hydrochloride],0.238 ± 0.0082
13,C=CCN1CC[C@]23c4c5ccc(O)c4O[C@H]2C(=O)CC[C@@]3(O)[C@H]1C5 [Naloxone hydrochloride],0.244 ± 0.012
14,O=c1[nH]c2ccccc2n1C1CCN(CCCC(c2ccc(F)cc2)c2ccc(F)cc2)CC1 [Pimozide],0.164 ± 0.013
15,CC[C@@H](CO)NC(=O)[C@@H]1C=C2c3cccc4[nH]cc(c34)C[C@H]2N(C)C1 [Methylergometrine maleate],0.227 ± 0.0031
16,C[C@]12Cc3c[nH]nc3C[C@@H]1CC[C@@H]1[C@@H]2CC[C@@]2(C)[C@H]1CC[C@]2(C)O [Stanozolol],0.184 ± 0.0086
17,"CN1CCC2(C)c3cc(O)ccc3N(C)C12 (single isomer, unassigned; (-)) [(-)-Eseroline fumarate salt]",0.225 ± 0.0084
18,C[C@@H]1O[C@@H](O[C@@H]2C=C3CC[C@@H]4[C@H](CC[C@]5(C)[C@@H](c6ccc(=O)oc6)CC[C@]45O)[C@@]3(C)CC2)[C@H](O)[C@H](O)[C@H]1O [Proscillaridin A],0.182 ± 0.0085
19,COc1ccc(CN2CCNCC2)c(OC)c1OC [Trimetazidine dihydrochloride],0.228 ± 0.0052
20,C[N+]1(C)CCOC(O)(c2ccc(-c3ccc(C4(O)C[N+](C)(C)CCO4)cc3)cc2)C1 (centres undefined) [Hemicholinium bromide],0.227 ± 0.013

row,SMILES,growth
1,OC(c1ccccc1)(c1ccccc1)C1CCNCC1 [Azacyclonol],0.222 ± 0.014
2,CCN(C(C)=O)c1cccc(-c2ccnc3c(C#N)cnn23)c1 [Zaleplon],0.205 ± 0.0057
3,Cc1cc(C(C#N)c2ccc(Cl)cc2)c(Cl)cc1NC(=O)c1cc(I)cc(I)c1O (centres undefined) [Closantel],0.067 ± 0.0041
4,C[C@]12CC[C@H](O)C[C@H]1CC[C@@H]1[C@@H]2C[C@@H](O)[C@]2(C)[C@@H](C3=CC(=O)OC3)CC[C@]12O [Digoxigenin],0.228 ± 0.005
5,COc1cc2c(c(OC)c1OC)-c1ccc(OC)c(=O)cc1[C@@H](NC(C)=O)CC2 [Colchicine],0.226 ± 0.0076
6,C=C1C[C@@H]2[C@H](CC[C@]3(C)C(=O)CC[C@@H]23)[C@@]2(C)C=CC(=O)C=C12 [Exemestane],0.113 ± 0.0025
7,C=C1CC[C@@]2(O)[C@H]3Cc4ccc(O)c5c4[C@@]2(CCN3CC2CC2)[C@H]1O5 [Nalmefene hydrochloride],0.238 ± 0.013
8,C[N+](C)(C)CCCCCCCCCC[N+](C)(C)C [Decamethonium bromide],0.246 ± 0.0085
9,CCn1cc(C(=O)O)c(=O)c2cc3c(cc21)OCO3 [Oxolinic acid],0.0726 ± 0.0019
10,O=P1(N(CCCl)CCCl)NCCCO1 (centres undefined) [Cyclophosphamide],0.2382 ± 0.0022
11,CC(CCc1ccccc1)NC(C)C(O)c1ccc(O)cc1 (centres undefined) [Nylidrin],0.215 ± 0.0087
12,NCCCNCCSP(=O)(O)O [Amifostine],0.25 ± 0.0069
13,"CCC1(c2ccc(N)cc2)CCC(=O)NC1=O (centres undefined) [Glutethimide, para-amino]",0.24 ± 0.0099
14,CCN(CC)C(C)C(=O)c1ccccc1 (centres undefined) [Amfepramone hydrochloride],0.25 ± 0.0034
15,C=C(C)[C@@H]1[C@H]2OC(=O)[C@@H]1[C@]1(O)C[C@H]3O[C@]34C(=O)O[C@H]2[C@]14C [Picrotoxinin],0.253 ± 0.0051
16,CC1C=CC=CCCC=CC=CC=CC=CC(OC2OC(C)C(O)C(N)C2O)CC2OC(O)(CC(O)C(O)CCC(O)CC(O)CC(O)CC(=O)OC(C)C(C)C1O)CC(O)C2C(=O)O (centres undefined) [Nystatine],0.297 ± 0.0097
17,CC(C)CC(N(C)C)C1(c2ccc(Cl)cc2)CCC1 (centres undefined) [Sibutramine HCl],0.198 ± 0.0063
18,CCC1(CC)C(=O)C=CNC1=O [Pyrithyldione],0.223 ± 0.0058
19,CCN(C)C(=O)Oc1cccc([C@H](C)N(C)C)c1 [Rivastigmine],0.243 ± 0.0069

# — the supplement of paper PMC9262897, “Low-cost anti-mycobacterial drug discovery using engineered E. coli” (Nature Communications, 2022)
